# Test results reported in the supplement of paper PMC8728848.
# Shown is part of a subset that was picked to be rich in the strongest signals.
# B1: rMpL (Macrolepiota procera) (protein)
# chain: MSTQVSSGRTYKITNVIAGTVIDLSGEDNKSIIGYPYHSGKNQQWTFNWTGKAWTLRSASSGSYLGIEGTPAGGTRLVAVNDPFEWHIWRDEANENAFRIFVPFTNYNLDLSGYGDTTPGTPVQLWWTWEGLHQTWTIDRP
# How the values were obtained:
# Experiment in all cases: glycan array binding signal (z-score within array); higher = stronger binding
# Conditions in all cases: glycan notation: IUPAC condensed, linker removed
# [1] = molecular target: Fuc(a1-2)Gal(b1-3)GalNAc(b1-3)Gal
# How it was run: (§1)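 Glycan array data were curated from 3228 arrays in the Consortium for Functional Glycomics database and kept only where the protein sequence was available. Glycan names were converted to IUPAC-condensed notation, and columns mapping to the same glycan were averaged. The binding signal is a within-array Z-score, averaged across arrays of the same protein sequence at different concentrations or buffers and across linkers. Negative Z-scores can be read as non-binding.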
# [2] = molecular target: Fuc(a1-2)Gal(b1-3)GlcNAc(b1-3)[Fuc(a1-2)Gal(b1-3)GlcNAc(b1-6)]GalNAc
# How it was run: as §1
# [3] = molecular target: Fuc(a1-2)Gal(b1-4)GlcNAc(b1-3)Gal(b1-4)GlcNAc(b1-3)Gal(b1-4)GlcNAc
# How it was run: as §1
# [4] = molecular target: Fuc(a1-2)Gal(b1-4)GlcNAc(b1-3)GalNAc
# How it was run: as §1
# [5] = molecular target: Fuc(a1-2)[Gal(a1-3)]Gal(b1-3)GlcNAc(b1-2)Man(a1-3)[Fuc(a1-2)[Gal(a1-3)]Gal(b1-3)GlcNAc(b1-2)Man(a1-6)]Man(b1-4)GlcNAc(b1-4)GlcNAc
# How it was run: as §1
# [6] = molecular target: Fuc(a1-2)[Gal(a1-3)]Gal(b1-4)GlcNAc(b1-2)Man(a1-3)[Fuc(a1-2)[Gal(a1-3)]Gal(b1-4)GlcNAc(b1-2)Man(a1-6)]Man(b1-4)GlcNAc(b1-4)GlcNAc
# How it was run: as §1
# [7] = molecular target: Fuc(a1-2)[Gal(a1-3)]Gal(b1-4)[Fuc(a1-3)]GlcNAc
# How it was run: as §1
# [8] = molecular target: Fuc(a1-2)[GalNAc(a1-3)]Gal(b1-3)GlcNAc(b1-6)GalNAc
# How it was run: as §1
# [9] = molecular target: Fuc(a1-3)[Gal(b1-4)]GlcNAc(b1-6)GalNAc
# How it was run: as §1
# [10] = molecular target: Fuc(a1-3)[Gal3S(b1-4)]GlcNAc
# How it was run: as §1
# Fuc(a1-4)GlcNAc = molecular target: Fuc(a1-4)GlcNAc
# How it was run: as §1
# Gal(a1-3)Gal(b1-4)Glc = molecular target: Gal(a1-3)Gal(b1-4)Glc
# How it was run: as §1
# [11] = molecular target: Gal(a1-3)Gal(b1-4)GlcNAc(b1-6)GalNAc
# How it was run: as §1
# Gal(b1-3)Gal(b1-4)GlcNAc = molecular target: Gal(b1-3)Gal(b1-4)GlcNAc
# How it was run: as §1
# Gal(b1-3)GalNAc = molecular target: Gal(b1-3)GalNAc
# How it was run: as §1
# Gal(b1-3)GalNAc(b1-3)Gal = molecular target: Gal(b1-3)GalNAc(b1-3)Gal
# How it was run: as §1
# [12] = molecular target: Gal(b1-3)GlcNAc(b1-2)[Gal(b1-3)GlcNAc(b1-6)]Man(a1-6)[Gal(b1-3)GlcNAc(b1-2)Man(a1-3)]Man(b1-4)GlcNAc(b1-4)GlcNAc
# How it was run: as §1
# [13] = molecular target: Gal(b1-3)GlcNAc(b1-3)Gal(b1-4)Glc
# How it was run: as §1
# [14] = molecular target: Gal(b1-3)GlcNAc(b1-3)Gal(b1-4)GlcNAc(b1-2)[Gal(b1-3)GlcNAc(b1-3)Gal(b1-4)GlcNAc(b1-6)]Man(a1-6)[Gal(b1-3)GlcNAc(b1-3)Gal(b1-4)GlcNAc(b1-2)Man(a1-3)]Man(b1-4)GlcNAc(b1-4)[Fuc(a1-6)]GlcNAc
# How it was run: as §1
# [15] = molecular target: Gal(b1-3)GlcNAc(b1-3)Gal(b1-4)GlcNAc(b1-3)Gal(b1-4)GlcNAc(b1-2)[Gal(b1-3)GlcNAc(b1-3)Gal(b1-4)GlcNAc(b1-3)Gal(b1-4)GlcNAc(b1-6)]Man(a1-6)[Gal(b1-3)GlcNAc(b1-3)Gal(b1-4)GlcNAc(b1-3)Gal(b1-4)GlcNAc(b1-2)Man(a1-3)]Man(b1-4)GlcNAc(b1-4)[Fuc(a1-6)]GlcNAc
# How it was run: as §1
# [16] = molecular target: Gal(b1-3)GlcNAc(b1-3)Gal(b1-4)GlcNAc(b1-6)[Gal(b1-3)GlcNAc(b1-3)]Gal(b1-4)Glc
# How it was run: as §1
# [17] = molecular target: Gal(b1-3)GlcNAc(b1-3)GalNAc
# How it was run: as §1
# [18] = molecular target: Gal(b1-4)GlcNAc(a1-6)Gal(b1-4)GlcNAc
# How it was run: as §1
# [19] = molecular target: Gal(b1-4)GlcNAc(b1-2)[Gal(b1-4)GlcNAc(b1-4)]Man(a1-3)[Gal(b1-4)GlcNAc(b1-2)[Gal(b1-4)GlcNAc(b1-6)]Man(a1-6)][GlcNAc(b1-4)]Man(b1-4)GlcNAc(b1-4)GlcNAc
# How it was run: as §1
# [20] = molecular target: Gal(b1-4)GlcNAc(b1-2)[Gal(b1-4)GlcNAc(b1-4)]Man(a1-3)[GlcNAc(b1-4)][Gal(b1-4)GlcNAc(b1-2)Man(a1-6)]Man(b1-4)GlcNAc(b1-4)GlcNAc
# How it was run: as §1
# [21] = molecular target: Gal(b1-4)GlcNAc(b1-3)Gal(b1-4)GlcNAc(b1-2)[Gal(b1-4)GlcNAc(b1-3)Gal(b1-4)GlcNAc(b1-6)]Man(a1-6)[Gal(b1-4)GlcNAc(b1-3)Gal(b1-4)GlcNAc(b1-2)Man(a1-3)]Man(b1-4)GlcNAc(b1-4)GlcNAc
# How it was run: as §1
# [22] = molecular target: Gal(b1-4)GlcNAc(b1-3)Gal(b1-4)GlcNAc(b1-2)[Gal(b1-4)GlcNAc(b1-3)Gal(b1-4)GlcNAc(b1-6)]Man(a1-6)[Gal(b1-4)GlcNAc(b1-3)Gal(b1-4)GlcNAc(b1-2)Man(a1-3)]Man(b1-4)GlcNAc(b1-4)[Fuc(a1-6)]GlcNAc
# How it was run: as §1
# [23] = molecular target: Gal(b1-4)GlcNAc(b1-3)Gal(b1-4)GlcNAc(b1-3)Gal(b1-4)GlcNAc(b1-2)[Gal(b1-4)GlcNAc(b1-3)Gal(b1-4)GlcNAc(b1-3)Gal(b1-4)GlcNAc(b1-6)]Man(a1-6)[Gal(b1-4)GlcNAc(b1-3)Gal(b1-4)GlcNAc(b1-3)Gal(b1-4)GlcNAc(b1-2)Man(a1-3)]Man(b1-4)GlcNAc(b1-4)[Fuc(a1-6)]GlcNAc
# How it was run: as §1
# [24] = molecular target: Gal(b1-4)GlcNAc(b1-3)Gal(b1-4)GlcNAc(b1-3)Gal(b1-4)GlcNAc(b1-3)Gal(b1-4)GlcNAc(b1-2)Man(a1-3)[Gal(b1-4)GlcNAc(b1-3)Gal(b1-4)GlcNAc(b1-3)Gal(b1-4)GlcNAc(b1-3)Gal(b1-4)GlcNAc(b1-2)Man(a1-6)]Man(b1-4)GlcNAc(b1-4)GlcNAc
# How it was run: as §1
# [25] = molecular target: Gal(b1-4)GlcNAc(b1-3)Gal(b1-4)GlcNAc(b1-3)Gal(b1-4)GlcNAc(b1-3)Gal(b1-4)GlcNAc(b1-2)Man(a1-3)[Gal(b1-4)GlcNAc(b1-3)Gal(b1-4)GlcNAc(b1-3)Gal(b1-4)GlcNAc(b1-3)Gal(b1-4)GlcNAc(b1-2)Man(a1-6)]Man(b1-4)GlcNAc(b1-4)[Fuc(a1-6)]GlcNAc
# How it was run: as §1
binder,measurement,setting,value
B1,glycan array binding signal (z-score),[1],-0.272
same,glycan array binding signal (z-score),[2],-0.078
same,glycan array binding signal (z-score),[3],-0.248
same,glycan array binding signal (z-score),[4],-0.301
same,glycan array binding signal (z-score),[5],-0.259
same,glycan array binding signal (z-score),[6],-0.257
same,glycan array binding signal (z-score),[7],-0.216
same,glycan array binding signal (z-score),[8],-0.353
same,glycan array binding signal (z-score),[9],-0.065
same,glycan array binding signal (z-score),[10],-0.253
same,glycan array binding signal (z-score),Fuc(a1-4)GlcNAc,-0.316
same,glycan array binding signal (z-score),Gal(a1-3)Gal(b1-4)Glc,-0.194
same,glycan array binding signal (z-score),[11],-0.27
same,glycan array binding signal (z-score),Gal(b1-3)Gal(b1-4)GlcNAc,-0.257
same,glycan array binding signal (z-score),Gal(b1-3)GalNAc,-0.273
same,glycan array binding signal (z-score),Gal(b1-3)GalNAc(b1-3)Gal,-0.243
same,glycan array binding signal (z-score),[12],3.42
same,glycan array binding signal (z-score),[13],0.808
same,glycan array binding signal (z-score),[14],2.4
same,glycan array binding signal (z-score),[15],3.58
same,glycan array binding signal (z-score),[16],4.17
same,glycan array binding signal (z-score),[17],0.153
same,glycan array binding signal (z-score),[18],9.59
same,glycan array binding signal (z-score),[19],4.13
same,glycan array binding signal (z-score),[20],1.46
same,glycan array binding signal (z-score),[21],1.23
same,glycan array binding signal (z-score),[22],3.75
same,glycan array binding signal (z-score),[23],4.71
same,glycan array binding signal (z-score),[24],3.24
same,glycan array binding signal (z-score),[25],3.33
